Reference: PubChem BioAssay
“And” between values parts separate entries of the source, which are not always exact repeats. Identical values can stand only once. The source made the active and inactive calls.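 Rule for the calls, unless noted: active = thallium flux through the channel raised or lowered by more than 3 SD from vehicle-only wells, actives on both sides; inactive = the rest.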

Assays:
[1] = P. berghei load reduction in hepatocytes – cell-based, HepG2, luciferase luminescence, HepG2 viability, primary screen (AID 624349; in the data active = parasite load remaining mostly below about 12%, no sharp cut-off; inactive = mostly above about 10%;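 note: 100% = mean of DMSO negative control wells on the same plate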); settings: P. berghei liver stage in HepG2, luciferase luminescence, concentration not given here; parasite load remaining: stronger effect = lower value; viability: measured here: HepG2 viability without parasites
[2] = modulation of C. elegans fzo-1 (AID 1259413; call rule not given here;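 note: fzo-1 mutant C. elegans worms in liquid wells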); settings: C. elegans fzo-1 modulator screen, mean read-out; stronger effect = higher value
[3] = viability loss with induced miR-34 in A549 – imaging, A549 dox-inducible miR-34, nuclei and caspase counts, primary screen (AID 1347080;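 active = compounds whose cell count with miR-34 switched on is under 0.7 times the count with it off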); settings: A549 miR-34 inducible, Hoechst nuclei count, 48 h
[4] = MELAS cybrid and Rieske KO viability enhancers – cell-based, MELAS cybrids, Rieske KO mouse fibroblasts, CellTiter-Glo, primary screen (AID 1508586;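 active = mean z-score across replicates of 1.96 or higher in either the MELAS or the Rieske mutant cell line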;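 note: z relative to plate mean and SD of compound and empty wells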); settings: low glucose
[5] = galactose survival enhancers in mitochondrial complex I cybrids – cell-based, galactose medium, ATP luminescence, primary screen (AID 1645843;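 active = z-score of at least 1.8 in each of two replicates, scored against plate mean and spread of sample wells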;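 note: positive z means more ATP and so rescue of galactose-driven cybrid death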); settings: complex I mutant cybrid cells, 72 h, stronger effect = higher value
[6] = system: F380Y; experiment: BK channel mutant inhibitors and activators – cell-based, U2OS BacMam, thallium flux, beta subunits, selectivity assay, profiling panel (AID 1259406); settings: U2OS BacMam BK variants, at 30 µM;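 note: initial slope of Thallos dye fluorescence rise after thallium is added; log ratio against the mean of 0.3% DMSO vehicle wells on the same plate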
[7] = system: F380Y/beta1; experiment: as above; settings: U2OS BacMam BK variants, at 30 µM
[8] = system: F380Y/beta2Delta; experiment: as above; settings: U2OS BacMam BK variants, at 30 µM
[9] = system: F380Y/beta4; experiment: as above; settings: U2OS BacMam BK variants, at 30 µM
[10] = molecular target: Calcium-activated potassium channel subunit alpha-1 (Homo sapiens) + Leucine-rich repeat-containing protein 26 (Homo sapiens) (UniProt Q12791+Q2I0M4); experiment: as above; settings: U2OS BacMam BK variants, F380Y/Slo1WT/gamma1, at 30 µM
Calcium-activated potassium channel subunit alpha-1 (Homo sapiens) + Leucine-rich repeat-containing protein 26 (Homo sapiens), sequence (Q2I0M4 whole entry, looked up, one chain of several): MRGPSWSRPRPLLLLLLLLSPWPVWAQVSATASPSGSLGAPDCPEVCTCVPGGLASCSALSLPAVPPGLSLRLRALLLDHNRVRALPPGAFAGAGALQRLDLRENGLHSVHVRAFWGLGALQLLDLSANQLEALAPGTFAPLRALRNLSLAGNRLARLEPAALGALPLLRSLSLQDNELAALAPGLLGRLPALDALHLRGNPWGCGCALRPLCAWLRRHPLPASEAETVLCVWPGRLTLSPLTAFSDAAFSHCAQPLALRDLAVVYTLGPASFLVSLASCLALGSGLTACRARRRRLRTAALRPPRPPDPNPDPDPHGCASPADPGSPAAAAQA

[11] = system: R275C; experiment: as above; settings: U2OS BacMam BK variants, at 30 µM
[12] = system: R275C/beta1; experiment: as above; settings: U2OS BacMam BK variants, at 30 µM
[13] = system: R275C/beta2Delta; experiment: as above; settings: U2OS BacMam BK variants, at 30 µM
[14] = system: R275C/beta4; experiment: as above; settings: U2OS BacMam BK variants, at 30 µM
[15] = system: R275C/Slo1WT/beta2; experiment: as above; settings: U2OS BacMam BK variants, at 30 µM
[16] = stronger effect = lower value, cell number ratio, induced over uninduced
[17] = measured here: relative caspase fold change +Dox/-Dox
[18] = measured here: total cells with miR-34 induction, stronger effect = lower value
[19] = measured here: total cells without miR-34 induction
[20] = MELAS cybrid survival, CellTiter-Glo 48 h, stronger effect = higher value
[21] = Rieske KO mouse fibroblast survival, CellTiter-Glo 72 h

Structure (SMILES)	parasite load remaining [1]	viability [1]	mean signal [2]	fold change [3, 16]	fold change [3, 17]	cell count [3, 18]	cell count [3, 19]	z-score [4, 20]	z-score [4, 21]	z-score [5]	log fold change Tl+ flux [6]	log fold change Tl+ flux [7]	log fold change Tl+ flux [8]	log fold change Tl+ flux [9]	log fold change Tl+ flux [10]	log fold change Tl+ flux [11]	log fold change Tl+ flux [12]	log fold change Tl+ flux [13]	log fold change Tl+ flux [14]	log fold change Tl+ flux [15]
NC(Cc1cc(I)c(Oc2ccc(O)c(I)c2)c(I)c1)C(=O)O (centres undefined)	39.9% (inactive)	106%	230 (inactive)	0.986 (inactive) and 0.874 (inactive)	1.58 and 0.636	9780 and 7770	9910 and 8890	-0.101 (inactive)	0.0136	-1.5 (inactive)	0.0253 (inactive)	0.112 (inactive)	0.058 (inactive)	0.107 (active)	0.0742 (inactive)	0.047 (inactive)	0.0451 (inactive)	0.136 (active)	0.254 (active)	-0.125 (active)
Cc1nnc(SCC2=C(C(=O)O)N3C(=O)C(NC(=O)Cn4cnnn4)C3SC2)s1 (centres undefined)	65.6% (inactive)	110%	235 (inactive)	0.923 (inactive)	1.36	10000	10800			-0.49 (inactive)	-0.00444 (inactive)	-0.0723 (inactive)	0.025 (inactive)	0.028 (inactive)	0.00509 (inactive)	0.00777 (inactive)	0.00195 (inactive)	0.0237 (inactive)	-0.0318 (inactive)	0.0155 (inactive)
C=CCc1ccc(O)c(-c2ccc(O)c(CC=C)c2)c1	18.8% (inactive)	70.3%	216 (inactive)	0.989 (inactive) and 0.916 (inactive)	1.37 and 0.714	8192 and 9270	8280 and 10100	-0.24 (inactive)	0.74	-1.87 (inactive)	0.306 (active)	0.643 (active)	0.34 (active)	0.501 (active)	0.418 (active)	0.0538 (inactive)	0.387 (active)	0.524 (active)	0.697 (active)	0.149 (active)
O=C(NC(CO)C(O)c1ccc([N+](=O)[O-])cc1)C(Cl)Cl (centres undefined)	48.8% (inactive)	87.3%	263 (inactive)	0.967 (inactive) and 0.86 (inactive)	1.3 and 1.21	7650 and 7730	7910 and 8980	-0.304 (inactive)	0.499	0.48 (inactive)	-0.0332 (inactive)	0.0194 (inactive)	-0.0071 (inactive)	0.000156 (inactive)	0.0379 (inactive)	-0.0175 (inactive)	-0.0341 (inactive)	-0.00719 (inactive)	0.0483 (inactive)	0.0603 (inactive)
CCOC(=O)CCC(=O)OC1C(OC2C(C)C(OC3CC(C)(OC)C(O)C(C)O3)C(C)C(=O)OC(CC)C(C)(O)C(O)C(C)C(=O)C(C)CC2(C)O)OC(C)CC1N(C)C (centres undefined)	56% (inactive)	94.7%	242 (inactive)	0.96 (inactive)	1.93	10400	10900			0.77 (inactive)	-0.00772 (inactive)	0.06 (inactive)	-0.0119 (inactive)	-0.0302 (inactive)	-0.0035 (inactive)	-0.135 (active)	0.019 (inactive)	-0.0301 (inactive)	-0.00612 (inactive)	0.000174 (inactive)
CC(C)OC(=O)CCC/C=C\C[C@@H]1[C@@H](CC[C@@H](O)CCc2ccccc2)[C@H](O)C[C@@H]1O	89.4% (inactive) and 43.5% (inactive)	60.9% and 104%	205 (inactive)	0.899 (inactive)	1.07	10000	11100	0.73 (inactive) and -0.464 (inactive)	1.53 and -0.0343	0.01 (inactive)	0.503 (active)	0.284 (active)	-0.0484 (inactive)	0.158 (active)	0.228 (active)	-0.0794 (inactive)	0.476 (active)	0.262 (active)	0.467 (active)	0.084 (active)
CN1CCC[C@H]1c1cccnc1	58.8% (inactive) and 68.1% (inactive) and 77.4% (inactive)	92.8% and 95.3% and 105%	289 (inactive)	1 (inactive) and 0.879 (inactive)	1.38 and 3.3	11100 and 11800	11100 and 13400			1.02 (inactive)	0.0275 (inactive)	0.0102 (inactive)	0.027 (inactive)	0.0603 (inactive)	-0.0145 (inactive)	0.033 (inactive)	0.0044 (inactive)	0.0329 (inactive)	-0.0173 (inactive)	-0.00315 (inactive)
